Laboratory results from publication PMC12864922, “TDP-43 directly inhibits mRNA accumulation in neurites through modulation of mRNA stability”.
Whole data set: some 9,900 sequences, median “r (bound/input frequency ratio)” near 0.7, cut for the highest 2% near 6.5. What follows is part of a selection rich in the highest values, with near analogues and random picks from the rest.

B1: ENSMUSG00000031028.158|Tub (ssRNA)
RNA: GGGAGUUCUACAGUCCGACGAUCGCUUCGAUAUCCGCAUGCUAUGCCAGCAUGCCAUGAUCAGUGAGGGCUGUGUGCCAUGCUUAGGGGGAUGGCGCAGGGUGAGGGGAGCAGAGGAUAUUUUAGGGCCACAAGAGCUCAGAGGUAGCGGACCUCUGUGUGGUUCACCAACAGCAAUGCUGAUCCCUGAGUAUAGGGCACAUGUCUCUUGGUUACCUCACUGGUUAAUGGCAGAGUUGAGAACCUCAAAUUCUUUUGUUCCUACUGUUGCCCAGAAACUAGACUCUCUGACCUGCUAGGGUCUCUCUUGCGGUCGCACUAGUGUGGAAUUCUCGGGUGUCAAGG
B2: ENSMUSG00000031028.505|Tub (ssRNA)
RNA: GGGAGUUCUACAGUCCGACGAUCGCUUCGAUAUCCGCAUGCUACUGGGAAGACAGGAGUCGGAAGCCAAGGUGUGUGGCAACAGUCUGGAAGAGAGCUUUUGGUAAUCAUACCGUCUUCAGUGACAAGGCAACAAUGCUGUAAAGUGGGUUUGUUUGGUUUUGUUUUUUCUUUCUCUUUUAUGGAAAUGGCAGGUCUAUUUGCCUCAAACGUUAUGUAGAAGUAGUUCUAAGUUUAACAAGCAAUAGAGAUGACUGCUUAGCUAGGAUCUGCAGGGAGCUCUGCUCUGCAAGCACAACACCUGCUCUUGCGGUCGCACUAGUGUGGAAUUCUCGGGUGUCAAGG
B3: ENSMUSG00000090935.538|Synj2bp|26:32 (ssRNA)
RNA: GGGAGUUCUACAGUCCGACGAUCGCUUCGAUAUCCGCAUGCUAAAUGGCAAGGAGGAUAAAACACUGUACACACAUGUAUUGUUGAUCUAAAUAAAAAAUAUCAUUGGUAGAAGUUUUACUUUGGUUGAUAAGGAUUCUGAUAACAUUUGGGUCUCCUUAGGAAAGAAACACUUAACUAAAACAUUUAAGUUUUAGGCAAAUACUGUAAUAUUUCACUCUUAGUUAUAUGAAAACUAAAUGAGAUGUUGAGAAUCUAUAUAGAUUAUUCAAAUUUUAUGUUUCUUAUAGACUGACUCAAAUAUCUCUUGCGGUCGCACUAGUGUGGAAUUCUCGGGUGUCAAGG
B4: ENSMUSG00000061578.246|Ksr2 (ssRNA)
RNA: GGGAGUUCUACAGUCCGACGAUCGCUUCGAUAUCCGCAUGCUACAGAACCUUCUCACCCCUUUGCAAAGCUCUUGCCGUCUGCACCCGGGACCCCGGGACCCACACAAGUUGUCCCCAUGUGAACAUCCUGCCUCUCCUGGUGACAUCUGUCUCUGGCUCAGCUUCUCUGCCUCUUACAGACAGUUUCCCUGUACAUUUGCUUAUGGCCCUGGGCUCCAGAGUCGCUGAAGACCACUCUCCACAGCAGCUGUAACCCCAUCUAACAAGCCCUGUUCUGGAUAUAUCUCUGUGGCCAGGGCUGGCUCUUGCGGUCGCACUAGUGUGGAAUUCUCGGGUGUCAAGG
B5: ENSMUSG00000061578.893|Ksr2 (ssRNA)
RNA: GGGAGUUCUACAGUCCGACGAUCGCUUCGAUAUCCGCAUGCUAGGCCAUCAGGGCCCCAUUCUGAGGUCCUGGGACACUACCCAAACCCUAGCACUCUCCCAGUGACUCUCCUAUGAGUACAUAUGCCAUCCUGCUUCCUUUGUGGCAAAACCCUGGGUCACCCAGAGACAGAUUUCCCAGAAUCCCUGGGCCACUUCUCAAUUCUACCCAUGACAGACAUGUCCCAUCCAUGAGCCCAGAUAGUCAAAGACUUCAGCACAAGGGUGUUUAGAGUAGGCAGUGUGGAAGUAUCAAUAAGGUUACUCUUGCGGUCGCACUAGUGUGGAAUUCUCGGGUGUCAAGG
B6: ENSMUSG00000061578.293|Ksr2 (ssRNA)
RNA: GGGAGUUCUACAGUCCGACGAUCGCUUCGAUAUCCGCAUGCUAUAAGCAUCUUAGAGUUUCUCUUUUCUCUUUAAUUGCAUCAGGACCCCUUUGGUCCAUGUACCCCGGUCUCUGUCACAUGCCUUUGUAUCUUGGAGGAAGUAAGAGAGGAGAGAGCCAGGGAGGGCUGAAGCUCUGGGACCCUGAAGUGUCCCCCGGGAACUGGGACUCACUCAUCUUCUCCUGUUUGUAGCUCAAUGACCCAGUGGGUCACAGUUCUAGGCGCUCCAAGGAAGCCAGGGGAGGGGGACUCCUCAGGAAGGCUCUUGCGGUCGCACUAGUGUGGAAUUCUCGGGUGUCAAGG
B7: ENSMUSG00000042529.251|Kcnj12 (ssRNA)
RNA: GGGAGUUCUACAGUCCGACGAUCGCUUCGAUAUCCGCAUGCUAAAUUUCUAAUCUAGGAGAUUCCCCUAGGACCCGCUGCAGAGGCAUGGGCUCCUCUGUGGUCCUGGCCAGACCUCUGCCCCCAAAUCUCACUGACUGUUCUAGCCUUGGCCUUGGGGCCUAAGGGUGCAUUCAGCCUGGGUGUGCUUACCUGCCACUCACCUCUCUAUCUAGUUGUCGAGUCUAGGGAAGGGCAGAGGGUGGGUCCUGGCCACUGGGUGCCACUGUGGGAGCCGGGGCACCUGUCAUUCUUUCUGAGUAGGCUCUUGCGGUCGCACUAGUGUGGAAUUCUCGGGUGUCAAGG
B8: ENSMUSG00000031028.344|Tub (ssRNA)
RNA: GGGAGUUCUACAGUCCGACGAUCGCUUCGAUAUCCGCAUGCUAGGUUGACAAGUUUAAGGUUGAACAGGCUGAUUUCUGGAAUCUCAUGAGUGGAGGGGACCCUGGUGGUUAAGAGCGGAACUGGAAGCACAAUGGAAAACUCUUGGACUCUGCUCUCUGCUUUACCACACACAAAAAAGAGGGUUCUUGGCUAUUUGAAUAUAAAGUUGGUAGCACCAGGAAAUAGGCUGAACUUUGUAGCCCACUGUGGAAAGGAGCAGCCUCAGCACAAACCCCUCUGUCGGGCCCUGAGUGACAAGACCCUCUUGCGGUCGCACUAGUGUGGAAUUCUCGGGUGUCAAGG
B9: ENSMUSG00000058297.294|Spock2 (ssRNA)
RNA: GGGAGUUCUACAGUCCGACGAUCGCUUCGAUAUCCGCAUGCUAAGAGAGAAUGAGAGAGAAUGAGAGAGAGAAUACCCGAGGGCCACCCUGAUGCCCAGGAAGAGUGAGGGCAGCCCCCUGUGUGGUGGAAGAGGCUGGGCAGCUAGCUACUGGGGACCUUGUGCUGAGGCUUCCAGGACAAAGCCCCAGUCUGGCUCUCCCCCAGCCUCUCAGGGGCACUGGCUGGUCACAUCCACUGAGUAUUGAUCGGUUGGACUUUAGGGAAGAGCCUCCUCCUUCCCAUUCCUUUCUGCCACCCUGGACUCUUGCGGUCGCACUAGUGUGGAAUUCUCGGGUGUCAAGG
B10: ENSMUSG00000058297.296|Spock2 (ssRNA)
RNA: GGGAGUUCUACAGUCCGACGAUCGCUUCGAUAUCCGCAUGCUAAGAGAAUGAGAGAGAGAAUACCCGAGGGCCACCCUGAUGCCCAGGAAGAGUGAGGGCAGCCCCCUGUGUGGUGGAAGAGGCUGGGCAGCUAGCUACUGGGGACCUUGUGCUGAGGCUUCCAGGACAAAGCCCCAGUCUGGCUCUCCCCCAGCCUCUCAGGGGCACUGGCUGGUCACAUCCACUGAGUAUUGAUCGGUUGGACUUUAGGGAAGAGCCUCCUCCUUCCCAUUCCUUUCUGCCACCCUGGAAUGGCCACCUUACUCUUGCGGUCGCACUAGUGUGGAAUUCUCGGGUGUCAAGG
B11: ENSMUSG00000058297.295|Spock2 (ssRNA)
RNA: GGGAGUUCUACAGUCCGACGAUCGCUUCGAUAUCCGCAUGCUAAAUGAGAGAGAAUGAGAGAGAGAAUACCCGAGGGCCACCCUGAUGCCCAGGAAGAGUGAGGGCAGCCCCCUGUGUGGUGGAAGAGGCUGGGCAGCUAGCUACUGGGGACCUUGUGCUGAGGCUUCCAGGACAAAGCCCCAGUCUGGCUCUCCCCCAGCCUCUCAGGGGCACUGGCUGGUCACAUCCACUGAGUAUUGAUCGGUUGGACUUUAGGGAAGAGCCUCCUCCUUCCCAUUCCUUUCUGCCACCCUGGAAUGGCCCUCUUGCGGUCGCACUAGUGUGGAAUUCUCGGGUGUCAAGG

biological target: TDP-43 (Homo sapiens, UniProt Q13148 1-414); experiment: RNA Bind-n-Seq with designed 260-mer pool; 25 mM Tris-HCl, 150 mM KCl, 3 mM MgCl2, BSA (printed 500 mg/mL), 20 units/mL SUPERase IN; pH not stated; 500 nM RNA pool, 1 h, 4 C; TDP-43 5, 50, 500 nM; high values mean tight binding; settings: protein: recombinant; tags: SBP (GST cleaved off with PreScission; pGEX-GST-SBP)
Outline: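 In 25 mM Tris-HCl, 150 mM KCl, 3 mM MgCl2, BSA and SUPERase IN, 500 nM of an in vitro-transcribed 260-nt 3′ UTR oligo pool was incubated for 1 h at 4 °C with SBP-tagged TDP-43 (5, 50 or 500 nM) captured on streptavidin beads. RNA remaining after washes was biotin-eluted, reverse transcribed, PCR-amplified and sequenced. Binding, R, is the bound-sample abundance of each oligo, normalized to mapped reads, divided by its abundance in input. Each duplicate used a separate, independent protein batch.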

TDP-43, sequence (Q13148 whole entry): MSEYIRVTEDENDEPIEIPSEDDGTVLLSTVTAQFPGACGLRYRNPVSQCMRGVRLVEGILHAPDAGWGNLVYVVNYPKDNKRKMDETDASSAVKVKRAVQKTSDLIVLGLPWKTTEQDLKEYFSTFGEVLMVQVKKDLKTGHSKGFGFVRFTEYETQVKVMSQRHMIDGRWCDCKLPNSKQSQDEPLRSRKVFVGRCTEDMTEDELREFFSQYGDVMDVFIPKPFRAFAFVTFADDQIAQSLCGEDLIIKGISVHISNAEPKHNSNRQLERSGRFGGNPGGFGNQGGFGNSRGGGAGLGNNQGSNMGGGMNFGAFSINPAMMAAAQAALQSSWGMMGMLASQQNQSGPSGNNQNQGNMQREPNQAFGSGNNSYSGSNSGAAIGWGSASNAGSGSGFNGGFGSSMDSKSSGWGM

For B1, which binding signal is on record?
The binding signal was 0.506 R (bound/input frequency ratio).

B2 was tested. Which binding signal did it give?
The binding signal was 0.58 R (bound/input frequency ratio).

Which binding signal does the source give for B3 here?
The binding signal was 0.0361 R (bound/input frequency ratio).

For B4, which binding signal is on record?
Its binding signal is 0.544 R (bound/input frequency ratio).

With B5 as the binder, how does the binding signal read?
The binding signal was 0.438 R (bound/input frequency ratio).

For B6, which binding signal is on record?
Its binding signal is 0.535 R (bound/input frequency ratio).

How did the binding signal turn out when B7 was run?
The binding signal was 0.996 R (bound/input frequency ratio).

With B8 as the binder, how does the binding signal read?
The binding signal was 0.993 R (bound/input frequency ratio).

With B9 as the binder, how does the binding signal read?
The binding signal was 2.14 R (bound/input frequency ratio).

For B10, which binding signal is on record?
Its binding signal is 9.19 R (bound/input frequency ratio).

B11 was tested. Which binding signal did it give?
Its binding signal is 3.63 R (bound/input frequency ratio).
